# Keap1-Nrf2 PPI: inhibitors of human Keap1-Nrf2 protein-protein interaction | inhibition, % at 9.4 µM | 340,000 tested, 0.15% active | Q14145 | Keap1 Kelch-Nrf2 peptide fluorescence polarization, 1536-well | AID 504523; in the data active means inhibition above about 12%;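 further: human Keap1 Kelch domain with fluorescein labeled Nrf2 9mer peptide probe; 0% = neutral control wells and 100% = peptide positive control; higher means more block of Keap1 binding to Nrf2 peptide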
# Cardiac RTF inh: cardiac RTF calcium desensitization; IANBD-labeled cardiac RTF, Ca2+ fluorescence; inhibition, % at 7.15 µM; 340,000 tested, 0.12% active; AID 493244;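 active means inhibition above the mean inhibition of all tested compounds plus 3 SD, cut at about 17% in these data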;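 further: assay run at fixed EC70 calcium of 1.6 mM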
# RTF Ca sens act: increases calcium sensitivity of human cardiac regulated thin filaments. P19429+P45379. IANBD-labeled TnC RTF fluorescence at EC20 calcium; 0% EC20 calcium, 100% full calcium. activation, % at 7.2 µM. 340,000 tested, 0.24% active. AID 493008;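 active means activation above the mean over all tested compounds plus 3 SD, cut at about 30% in these data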;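 further: rise in fluorescence read as greater calcium sensitivity of cardiac thin filaments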
# LANA-H2B inh: blocks KSHV LANA binding to histone H2A/H2B | 320,000 tested, 0.6% active | cell-free LANA-H2A/H2B peptide, fluorescence polarization | Q9QR71 | inhibition, % (no concentration beside the values); in the data active means inhibition mostly above about 10%, no sharp cut-off; inactive means mostly below about 6.7%
# Target sequence (Q9QR71 whole entry, looked up): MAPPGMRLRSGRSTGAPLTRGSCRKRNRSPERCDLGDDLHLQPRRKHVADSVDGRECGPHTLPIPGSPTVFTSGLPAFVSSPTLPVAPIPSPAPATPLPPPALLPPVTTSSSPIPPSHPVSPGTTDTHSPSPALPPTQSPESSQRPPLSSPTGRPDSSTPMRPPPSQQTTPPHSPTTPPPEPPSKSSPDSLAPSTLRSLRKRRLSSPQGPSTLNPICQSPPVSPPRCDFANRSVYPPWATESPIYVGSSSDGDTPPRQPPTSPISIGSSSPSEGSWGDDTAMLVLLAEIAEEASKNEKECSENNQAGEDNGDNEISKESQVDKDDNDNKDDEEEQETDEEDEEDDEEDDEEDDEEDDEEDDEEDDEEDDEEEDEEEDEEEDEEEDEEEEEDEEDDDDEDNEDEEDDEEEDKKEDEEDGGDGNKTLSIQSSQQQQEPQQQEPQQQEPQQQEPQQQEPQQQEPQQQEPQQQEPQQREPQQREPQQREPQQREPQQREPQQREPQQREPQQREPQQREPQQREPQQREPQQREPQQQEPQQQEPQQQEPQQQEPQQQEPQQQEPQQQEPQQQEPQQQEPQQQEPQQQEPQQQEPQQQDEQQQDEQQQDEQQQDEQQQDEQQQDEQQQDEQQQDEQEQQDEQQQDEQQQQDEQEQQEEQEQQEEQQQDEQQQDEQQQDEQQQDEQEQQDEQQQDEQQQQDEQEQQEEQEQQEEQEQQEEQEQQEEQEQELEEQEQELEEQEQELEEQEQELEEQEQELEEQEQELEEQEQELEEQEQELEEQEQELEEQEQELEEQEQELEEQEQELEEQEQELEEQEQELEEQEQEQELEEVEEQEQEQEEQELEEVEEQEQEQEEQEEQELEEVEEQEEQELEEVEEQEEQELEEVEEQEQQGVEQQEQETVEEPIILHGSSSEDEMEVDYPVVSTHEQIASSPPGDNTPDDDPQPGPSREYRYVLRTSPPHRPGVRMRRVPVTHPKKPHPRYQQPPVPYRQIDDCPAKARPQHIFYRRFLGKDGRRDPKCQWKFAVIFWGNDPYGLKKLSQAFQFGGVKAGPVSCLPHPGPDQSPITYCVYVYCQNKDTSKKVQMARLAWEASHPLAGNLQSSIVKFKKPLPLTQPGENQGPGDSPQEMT
# LANA DNA inh: inhibitors of KSHV LANA C-terminal domain DNA binding. MBP-C-LANA/FAM-LBS DNA binding, fluorescence polarization. inhibition, % at 9 µM. 340,000 tested, 0.078% active;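 active means highest replicate inhibition at or above 60% at 9 µM, even if other replicates fall short; inactive means all replicates below 60% inhibition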;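 further: 0% = neutral control wells and 100% = 4 µM acridine orange control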
# * = called active by the depositor; · = not tested or not shown; + = active, no number. This is a sample that favours compounds with a hit; in the whole collection about 0.98% have one here.
SMILES,Keap1-Nrf2 PPI,Cardiac RTF inh,RTF Ca sens act,LANA-H2B inh,LANA DNA inh
Cn1c(SCC(=O)NCc2cccs2)nnc1-c1ccc(O)cc1,-4,-6,0,4,0
Cn1c(O)c(/C=N/NC(=O)c2cc3ccccc3cc2O)c2ccccc21,-5,-41,40*,12,7
C=CCN(CC=C)C(=O)C1CCN(S(=O)(=O)c2ccc(N3CCCC3=O)cc2)CC1,3,2,-1,15*,-2
Cc1onc(-c2c(F)cccc2Cl)c1C(=O)N1CCc2ccccc21,4,-4,-1,66*,4
CCCCCCc1cc2cc(-c3nnc(-c4ccccc4O)o3)c(=O)oc2cc1O,-1,-140,58*,-3,-1
CCOCCn1c(C)c(C(=O)OCC)c2cc(O)c3ccccc3c21,-2,3,-1,-1,3
O=C(O)c1cccc2c1C(=O)c1ccc(N3CCCC3)cc1S2(=O)=O,-32,-42,36*,-8,8
CCOc1ccc(N2C(=O)S/C(=C\c3cccn3C)C2=O)cc1,-2,5,5,20*,1
O=C(O)CN1C(=O)/C(=C\c2ccc(OC(=O)c3ccco3)cc2)SC1=S,-12,-7,6,-11,-16
O=C1N=C(N2CCN(c3cccc4ccccc34)CC2)S/C1=C/c1cccs1,-1,3,-3,-3,3
Nc1cc(C(=O)c2ccccc2)ccc1[N+](=O)[O-],2,2,-3,-2,0
CN1CCN(C(=O)CCN2C(=O)/C(=C/c3ccc(F)cc3)SC2=S)CC1,-3,-8,-4,12*,1
COc1ccc(N2CCN(C(=O)C3CCCN(S(=O)(=O)c4ccc(F)cc4)C3)CC2)cc1 (configuration not stated),0,5,-4,4,-2
CCOC(=O)c1c(-c2ccccc2)oc2cc(CN(C)C)c(O)c(CN(C)C)c12,4,-21,6,49*,2
COc1ccc(-n2c(O)c(/C=N/NS(=O)(=O)c3ccc(C)c([N+](=O)[O-])c3)c3ccccc3c2=O)cc1OC,-49,-64,128*,-10,-15
Cn1c(=O)c(C(=O)NCCc2ccc(Cl)cc2)c(O)c2ccccc21,-2,-3,3,-5,0
O=c1c([N+](=O)[O-])c[nH]c2ccccc12,-4,-22,-2,15*,2
O=C(Nc1ccc(F)cc1)C1COc2ccccc2O1 (configuration not stated),5,3,12,-3,1
O=C(NNC(=O)c1ccc(Br)s1)c1csc(N2CCOCC2)n1,-5,-6,6,-2,0
CC(C)c1ccc(CN(C)C(=O)c2ccc(S(=O)(=O)NCc3ccco3)cc2)cc1,-5,-7,10,·,-1
O=C(Nc1cccc(-n2cnnn2)c1)C1CCCN(Cc2cccc(C(F)(F)F)c2)C1 (configuration not stated),-5,0,-2,13*,1
CC(Oc1ccccc1)C(=O)N1CCN=C1SCc1ccccc1F (configuration not stated),-1,1,2,4,-5
Cc1cc(-c2csc(N)n2)c(C)n1CCC(C)C,1,4,-3,14*,0
CCOc1ccccc1CNCCOC,-3,-23,-3,-6,0
O=c1c(-c2ccccc2)c(O)c2cccc3c2n1CCC3,3,-6,-1,20*,-1
SMILES,Keap1-Nrf2 PPI,Cardiac RTF inh,RTF Ca sens act,LANA-H2B inh,LANA DNA inh
CCOC(=O)C(C(=O)OCC)c1cc(Br)c2noc3c2c1C(=O)c1ccccc1-3,3,-145,96*,2,8
CCCCCCn1c(=O)[nH]c2nc3cc(N)ccc3nc2c1=O,·,·,·,42*,·
O=S1(=O)CCN(C(CCO)c2cccc(C(F)(F)F)c2)CC1 (configuration not stated),-2,15,0,+,1
Nc1nc(C(F)(F)F)cc(=O)[nH]1,0,-1,1,0,65*
COc1cc(N2CCCC2)ccc1C=O,0,-9,7,1,-2
CN(C)S(=O)(=O)c1cccc(N=C2NN=C(c3ccccc3)CS2)c1,·,·,·,44*,·
COc1cc(/C=N/NS(=O)(=O)c2ccc(C)c([N+](=O)[O-])c2)cc([N+](=O)[O-])c1O,0,2,3,-2,0
Fc1ccc(CN2C3=NCCN3c3ccccc32)cc1,1,-11,0,-1,0

# Source: PubChem BioAssay
